For 104 compounds, inhibition results are on record in PubChem BioAssay AID1259343 (VanderVen Lab, College of Veterinary Medicine, Cornell …, 2017).

Each structure is given as a SMILES string. In all, about 6,200 compounds went through this assay and about 2,900 (47%) were called active. The set was probably picked from earlier hits. The list shows a part of the results. A number with no mark means an inactive call. Cut-off read from the data, not from the text of the source: active = inhibition above about 50%; inactive = the rest.

A short description of the test: Mycobacterium tuberculosis growth inhibition, primary screen (AID 1259343). As to conditions: inhibition: at 10 µM, active compounds read high; outcome: 10 uM.
One may read the inhibition as the drop in the measured response relative to a control, in per cent. In the case of `Clc1cccc(-n2ncc3c(N4CCNCC4)nc(Cc4ccccc4)nc32)c1`, the inhibition was 65.1% (active). Then `Cc1ccc(NC(=O)c2csc(NS(=O)(=O)c3cccs3)n2)cc1F`, with 28.6%; and `Cc1ccc(S(=O)(=O)Nc2ccc(Cl)c(C#N)c2)cc1`, with -29.9%; and `NC(c1csc(Nc2nncc3ccccc23)n1)c1ccccc1Cl` (centres undefined), with 58.8% (active).

Take `N#CC(C#N)=NNc1ccc2c(c1)OCCO2`: the inhibition was 70.3% (active). Regarding `c1cnn(-c2cncc(NCC3CCCCCCC3)n2)c1`, the inhibition was 49.9%. For the compound `CC(C)C(NC(=O)C1=Cc2ccccc2OC1)c1cccs1` (centres undefined), the inhibition was 5.93%.

In the case of `COc1cccc(C2Oc3ccccc3C3CC(c4ccc5c(c4)OCCO5)=NN32)c1` (centres undefined), the inhibition is 103% (active). As for `Cc1nc(C)c(-c2csc(Nc3cccnc3)n2)s1`, the figure is 35.7%; as for `CC1CCN(S(=O)(=O)NC(C)c2ccc(F)cc2)CC1` (centres undefined), 17.4%; as for `CN(CC1COc2ccccc2O1)C(=O)CCl` (centres undefined), -21.8%.

Take `COc1cccc(C(=O)Nc2cc(-c3ccco3)nn2-c2nc(C)c(C)c(=O)[nH]2)c1OC`: the inhibition is 98.4% (active). As for `Nc1ccc(-n2cnc3ccccc32)cc1`, the figure is 90.2% (active); as for `O=C(Nc1cccc(-c2cccc(Cl)c2)c1)C1CCN(C(=O)CCn2cnnn2)CC1`, 90.2% (active). Consider `O=C(C1=C2SC=C(c3ccc(Br)cc3)N2CC1)c1ccc2c(c1)OCO2`, for which the inhibition was -40.9%. As for `Cc1cc(C(C)(C)C)cc(C)c1CCNS(=O)(=O)N(C)C`, the figure is 27.1%; as for `CC(=O)NCCC1CCN(c2nncc(-c3ccc(Cl)cc3)n2)CC1`, 38%. On to `O=C1NC(=S)C(=Cc2ccc(-c3nc4ccccc4s3)o2)S1`, for which the inhibition was 77.4% (active).

With `COc1c(O)cc(O)cc1O`, the inhibition was 19.6%. Then `COc1ccc(CC(=O)Nc2cc(-c3cccs3)nn2-c2nc(C(C)C)cc(=O)[nH]2)cc1`, with 100% (active). Then `CN(Cc1ccc2nonc2c1)Cc1nc(-c2ccc3c(c2)OCO3)no1`, with 13.7%. Consider `FC(F)(F)c1ccc(C2C=C(c3cccs3)Nc3nnnn32)cc1` (centres undefined), for which the inhibition was 87.3% (active). Then `CCOP1(=S)C(=C2N(C)c3ccccc3C2(C)C)C=NN1c1ccccc1` (centres undefined), with 27.1%; and `Fc1ccc(NN=Cc2ccc3c(c2)OCCO3)c(F)c1`, with 37%.

Take `O=C1C(=Cc2cccs2)CCC1=Cc1cccs1`: the inhibition was 103% (active). As to `O=C(Nc1ccccc1)C1CSCN1S(=O)(=O)c1ccc(Cl)cc1C(F)(F)F` (centres undefined), the inhibition is -4.72%. With `O=S(=O)(NCc1ncc(-c2ccccc2)o1)N1CCCCCC1`, the inhibition is 58.4% (active). As for `CC(C)CC(N)c1csc(Nc2ccc(C(F)(F)F)cn2)n1` (centres undefined), the figure is 91.8% (active); as for `CCOC(=O)/C=C/c1c([N+](=O)[O-])sc(Br)c1Br`, 103% (active); as for `COc1cccc(C2CC2C(=O)Nc2cnc(C3CC3)nc2)c1` (centres undefined), 37.3%. In the case of `CC(C)CCNc1nc(C(=O)OC(C)C(N)=O)cs1` (centres undefined), the inhibition was 20.4%.

As for `CC(C)c1ccc(C(N)=S)cc1`, the inhibition was 99.7% (active). Then `CC(NC(=O)COc1ccc2cc(Br)ccc2c1)c1ccc(F)cc1` (centres undefined), with -32.3%; and `Fc1ccc(CSc2ncnc3c2nnn3Cc2ccccc2F)cc1`, with -32.2%. Then `COCC1CCCN(c2nncc(-c3ccc(Cl)cc3)n2)C1` (centres undefined), with 9.94%; and `Nc1ncc(Br)cc1S(=O)(=O)N1CCCCC1`, with 77.9% (active). Then `CN(c1ccc(C(N)=O)nn1)C1CCc2ccccc2C1` (centres undefined), with 60.2% (active); and `C=CCC1SC(=NN=Cc2cccs2)NC1=O` (centres undefined), with 22.9%.

With `Cc1cc(NC(=O)c2ccccc2C)n(-c2nc(C)c(C)c(=O)[nH]2)n1`, the inhibition was -21.7%.

Take `CCc1ccc(NC(=O)CNc2ccc(F)c(F)c2F)cc1`: the inhibition is 96.5% (active).

Consider `COc1cc(OC)c2c(=O)c(-c3ccccc3)coc2c1`, for which the inhibition is 70.5% (active). As for `Cc1cccc(-c2ccc(NC(=O)C3CCN(C(=O)c4ccncc4)CC3)cc2)c1`, the entry is “inactive”; as for `Nc1ccccc1Sc1c[nH]c2ccccc12`, 46.1%. Then `CC(=O)Nc1sc2c(c1-c1nc3ccccc3s1)CCN(C(C)C)C2`, with 68.3% (active). As for `O=C1C(=Cc2ccc(Br)s2)CCc2ccccc21`, the figure is 0.54%; as for `COCc1cc(C)nc(N/N=C\c2ccccc2[N+](=O)[O-])c1C#N`, -18.7%; as for `COc1cccc(-c2ccccc2NC(=O)C2CCN(Cc3cccc(C)n3)CC2)c1`, 99.6% (active). Take `COc1ccc(OCCCOc2ccc(Cl)cc2Cl)cc1`: the inhibition is 27.8%. In the case of `Cc1cc(Cl)ccc1C(=O)C1CCCN(Cc2ccc(C#CCCO)cc2)C1` (centres undefined), the inhibition was 77.5% (active). As for `CCCc1cc(=O)n2[nH]cc(-c3ccccc3)c2n1`, the inhibition is 11.4%. As to `COc1cccc(Nc2nccc3c2cc(-c2ccccc2)n3C)c1`, the inhibition is 87.3% (active). Regarding `O=C1NC(=S)SC1=Cc1c(F)cccc1Cl`, the inhibition was 83.6% (active). For the compound `O=C(CCC1CCCCC1)Nc1ccc(-n2cccn2)cc1`, the inhibition is 37.5%. Then `O=c1c2ccccc2oc2nc(C3CCCCC3)n(Cc3ccccc3)c(=O)c12`, with -13.4%. As for `COc1ccc(-c2cc(C(=O)O)n3nc(C(C)(C)C)cc3n2)cc1`, the figure is 53.5% (active); as for `CC(C)Cc1nnc(C(C)Sc2nc3ncc(Cl)cc3[nH]2)o1` (centres undefined), -8.41%. For `Brc1ccc(NCc2ccsc2)cc1`, the inhibition is 47.5%.

As for `Cc1cc(C)c(S(=O)(=O)Nc2nc(C(F)(F)F)cs2)c(C)c1`, the inhibition is 78.7% (active).

Consider `Cc1nccc(-c2ccc(NC(=O)/C=C/c3csc(C)n3)cc2)n1`, for which the inhibition was 86.2% (active). Then `CC(OC(=O)c1ccc(OCC2CCCO2)cc1)C(=O)Nc1nc(-c2ccc(F)c(F)c2)cs1` (centres undefined), with 100% (active); and `CCOC(=O)CSc1nnc(CSc2cc(C)nc(N3CCCC3)n2)o1`, with 93.2% (active); and `COc1cccc(-c2ccc(NC(=O)C3CCCN(C(=O)c4cnsn4)C3)cc2)c1` (centres undefined), with “inactive”. Regarding `N#Cc1cccc(CSc2nnc(-c3cccc(Br)c3)o2)c1`, the inhibition was 5.74%.

Take `Cc1ccc(S(=O)(=O)CCC(=O)Nc2ccc(C)c(C)c2)cc1`: the inhibition is 68% (active). As for `O=S(=O)(Nc1cnc(Br)cn1)c1cccc(Cl)c1`, the figure is 10.2%. Then `O=C(NS(=O)(=O)c1ccc(Br)s1)c1ccc(Cl)cc1Cl`, with 82.9% (active); and `Clc1ccc(C2=Nn3c(nnc3C3CCCCC3)SC2)c(Cl)c1`, with -20.9%; and `COC(=O)CN1C(c2ccc(OC)cc2)=Nc2ccc(Br)cc2C1c1ccccc1` (centres undefined), with 29.4%. As for `O=C(Oc1ccc2oc(=O)sc2c1)C1CCCCC1`, the figure is 75.1% (active).

`COc1cc(C(=O)Nc2cc(C3CC3)nn2-c2nc(C)cc(=O)[nH]2)cc(OC)c1OC`: the inhibition is 101% (active). For `CCCCc1nnc(NC(=O)N2CCc3ccccc3C2)s1`, the inhibition is 33.5%.

With `Oc1[nH]c2c(Cl)cc(Cl)cc2c1N=Nc1nc2ccccc2o1`, the inhibition was 101% (active). Then `CCc1ccc(OCCCn2c(CO)nc3ccccc32)cc1`, with 77% (active). As for `Cn1c(CSc2ccccc2)nc2ccccc21`, the figure is 39%; as for `Cc1ccc(S(=O)(=O)Nc2cc(C(C)C)no2)s1`, 43.6%. As for `O=C(Cc1cccc(Cl)c1)N1CCOC(COc2ccc(F)cc2)C1` (centres undefined), the figure is 11.7%; as for `Cn1c(=S)[nH]c2c(-c3ccccc3)csc2c1=O`, 20.9%; as for `O=c1[nH]c(CN2CCN(c3cc(=O)n4ccccc4n3)CC2)nc2ccccc12`, 68.5% (active). For the compound `CC(=O)Nc1ccc(Sc2ncnc3sccc23)cc1`, the inhibition was 0.26%. Then `COc1ccc(N2COc3cc4c(cc3C2)OCO4)cc1`, with 87.2% (active). Then `CNc1cccc(-c2ccc(O)cc2)n1`, with 33.6%; and `CCc1cc2c(=O)n(CCC(C)C)c(=S)[nH]c2s1`, with -39.7%; and `CCc1ccc(C2=CC(c3ccc(Br)cc3)n3nnnc3N2)cc1` (centres undefined), with 76.2% (active). Then `Nc1c(C(=O)c2ccc(Br)s2)oc2ccccc12`, with 43.5%.

`CC(C(O)c1ccccc1)N(C)C(=O)c1ccccc1` (centres undefined): the inhibition is 1.34%. Then `O=S(=O)(c1cc(Br)ccc1Br)N1CCc2ccccc21`, with 102% (active); and `CC(C)(Oc1ccc(Cl)cc1)C(=O)NCc1ccoc1`, with 24.1%.

Turning to `Cc1ccc(C(=O)NC(C)C23CC4CC(CC(C4)C2)C3)s1` (centres undefined), the inhibition is 93.3% (active). In the case of `O=C(NCCn1nc(-c2cccnc2)ccc1=O)Nc1ccc(C(F)(F)F)cc1`, the inhibition was 18.6%. Consider `CCn1c(O)c(C=NC2CCCCCC2)c(=O)n(CC)c1=S`, for which the inhibition is 102% (active). `O=C1c2cccc3cccc(c23)N1S(=O)(=O)c1ccc(Cl)cc1`: the inhibition was -5.06%.

As to `O=C(CC1CCCO1)NCc1cccc(OCc2ccccc2)c1` (centres undefined), the inhibition is 39.5%. As for `Clc1ccc(Cn2ncc3c(Nc4ccc(Cl)cc4)ncnc32)cc1`, the figure is 9.84%; as for `Cc1c(C(=O)NCc2ccco2)c(C2CC2)nn1-c1ccc(Cl)c(Cl)c1`, 91% (active). Then `Cc1cccc(-n2cc(CN3CCN(C(=O)c4ccco4)CC3)c(-c3cccc(F)c3)n2)c1`, with 24.8%; and `Clc1ccc(-c2noc(CSc3ccc(Br)cc3)n2)cc1`, with 66.5% (active); and `COC(=O)C(C)Sc1nc2c(c(=O)n(C)c(=O)n2C)n1CCC(C)C` (centres undefined), with 26.7%. As to `Cc1cc(N2CCCC2)ccc1NC(=O)CCl`, the inhibition was 1.87%. Then `COCC(=O)N1CCC(C(=O)Nc2ccc(Oc3ccccc3F)cc2)CC1`, with “inactive”; and `Cc1cc(=O)[nH]c(-n2nc(C3CC3)cc2NC(=O)COc2ccc(F)cc2)n1`, with 99.9% (active); and `CN(Cc1csc(-c2cccs2)n1)c1ccc(-c2nccn2C)nn1`, with 68.3% (active). As for `CCN1CCc2c(sc(NC(=O)C3CC3)c2-c2nc3ccccc3s2)C1`, the figure is 36%; as for `O=C(NCC(=O)N1CCCCC1)c1sc2ccccc2c1Cl`, 70.3% (active). In the case of `Cc1cccc(/C=C/c2nc(-c3cc(C(=O)O)co3)cs2)c1`, the inhibition is 42.9%.
